Assay [1] can be described thus: sensitizers of A549 cells to miR-34 induction, primary screen, imaging, A549 dox-inducible miR-34, nuclei and caspase counts (AID 1347080). The settings on record: A549 miR-34 inducible, Hoechst nuclei count, 48 h.
The nature of assay [2]: survival rescue of mitochondrial mutant cells in low glucose, primary screen, MELAS cybrids, Rieske KO mouse fibroblasts, CellTiter-Glo (AID 1508586;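 active = mean z-score across replicates of 1.96 or higher in either the MELAS or the Rieske mutant cell line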;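 note: z relative to plate mean and SD of compound and empty wells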).
For assay [3], the target named is NAD(+) hydrolase SARM1 (Homo sapiens) (UniProt Q6SZW1). As to the kind of experiment: SARM1 TIR NADase inhibitors, cell lysate, NAD-Glo luminescence (AID 1508614;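 active = compound whose remaining NAD level is above about 45 nM, limit read from the data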;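 note: higher remaining NAD means stronger inhibition of SARM1 NADase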). To be noted: SAM-TIR HEK293T lysate NADase, at 1 µM, stronger effect = higher value.
The nature of assay [4]: viability rescue of complex I mutant cybrids, primary screen, cell-based, galactose medium, ATP luminescence (AID 1645843;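 active = z-score of at least 1.8 in each of two replicates, scored against plate mean and spread of sample wells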;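 note: positive z means more ATP and so rescue of galactose-driven cybrid death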). To be noted: complex I mutant cybrid cells, 72 h, stronger effect = higher value.
Assay [5] has as its target Mitogen-activated protein kinase 7 (Homo sapiens) (UniProt Q13164). As to the kind of experiment: ERK5 transactivation activators in reporter cells, primary screen, cell-based, HTS (AID 1508626;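 active = luciferase signal above three times the same-plate solvent-only control wells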;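 note: luciferase driven by Gal4-ERK5 fusion binding five Gal4 sites before minimal TATA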). To be noted: HeLa Gal4-ERK5 transactivation, 18 h, at 5 µM, stronger effect = higher value.
Where [6] appears, read: stronger effect = lower value, cell number ratio, induced over uninduced.
Where [7] appears, read: measured here: relative caspase fold change +Dox/-Dox.
Where [8] appears, read: measured here: total cells with miR-34 induction, stronger effect = lower value.
The mark [9] stands for this setting: measured here: total cells without miR-34 induction.
[10] abbreviates: MELAS cybrid survival, CellTiter-Glo 48 h, stronger effect = higher value.
Setting [11] is: Rieske KO mouse fibroblast survival, CellTiter-Glo 72 h.

Several values for one entry are separate records, joined by “and”; a condition that tells them apart may be missing. Equal entries are not always repeated. Activity calls are given as the source filed them.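 Rule for the calls, unless noted: active = compounds whose cell count with miR-34 switched on is under 0.7 times the count with it off; inactive = the rest.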

Sequence of Mitogen-activated protein kinase 7 (Homo sapiens) (Q13164 whole entry, looked up, the tested form may be a part): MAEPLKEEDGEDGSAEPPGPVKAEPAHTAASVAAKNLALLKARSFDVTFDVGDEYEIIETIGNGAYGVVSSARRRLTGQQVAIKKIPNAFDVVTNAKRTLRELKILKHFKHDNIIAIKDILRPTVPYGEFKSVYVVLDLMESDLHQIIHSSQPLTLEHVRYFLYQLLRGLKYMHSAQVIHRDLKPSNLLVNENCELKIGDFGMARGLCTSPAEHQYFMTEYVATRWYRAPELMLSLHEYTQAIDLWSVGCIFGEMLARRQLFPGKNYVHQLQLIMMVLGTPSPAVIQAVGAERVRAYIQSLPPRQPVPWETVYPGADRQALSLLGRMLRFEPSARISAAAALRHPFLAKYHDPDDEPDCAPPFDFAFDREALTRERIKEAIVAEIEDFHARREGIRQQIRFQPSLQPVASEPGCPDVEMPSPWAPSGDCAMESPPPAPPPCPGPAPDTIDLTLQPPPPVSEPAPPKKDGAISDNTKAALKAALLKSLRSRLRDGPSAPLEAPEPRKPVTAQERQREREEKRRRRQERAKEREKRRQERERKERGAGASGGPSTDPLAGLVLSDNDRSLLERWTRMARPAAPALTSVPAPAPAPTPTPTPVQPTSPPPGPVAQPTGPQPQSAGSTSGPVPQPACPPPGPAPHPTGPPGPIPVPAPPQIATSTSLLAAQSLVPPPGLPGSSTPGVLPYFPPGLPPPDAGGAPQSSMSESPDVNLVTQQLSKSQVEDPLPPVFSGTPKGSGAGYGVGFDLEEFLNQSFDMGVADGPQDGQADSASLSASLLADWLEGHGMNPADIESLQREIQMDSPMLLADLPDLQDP
Sequence of NAD(+) hydrolase SARM1 (Homo sapiens) (Q6SZW1 whole entry, looked up): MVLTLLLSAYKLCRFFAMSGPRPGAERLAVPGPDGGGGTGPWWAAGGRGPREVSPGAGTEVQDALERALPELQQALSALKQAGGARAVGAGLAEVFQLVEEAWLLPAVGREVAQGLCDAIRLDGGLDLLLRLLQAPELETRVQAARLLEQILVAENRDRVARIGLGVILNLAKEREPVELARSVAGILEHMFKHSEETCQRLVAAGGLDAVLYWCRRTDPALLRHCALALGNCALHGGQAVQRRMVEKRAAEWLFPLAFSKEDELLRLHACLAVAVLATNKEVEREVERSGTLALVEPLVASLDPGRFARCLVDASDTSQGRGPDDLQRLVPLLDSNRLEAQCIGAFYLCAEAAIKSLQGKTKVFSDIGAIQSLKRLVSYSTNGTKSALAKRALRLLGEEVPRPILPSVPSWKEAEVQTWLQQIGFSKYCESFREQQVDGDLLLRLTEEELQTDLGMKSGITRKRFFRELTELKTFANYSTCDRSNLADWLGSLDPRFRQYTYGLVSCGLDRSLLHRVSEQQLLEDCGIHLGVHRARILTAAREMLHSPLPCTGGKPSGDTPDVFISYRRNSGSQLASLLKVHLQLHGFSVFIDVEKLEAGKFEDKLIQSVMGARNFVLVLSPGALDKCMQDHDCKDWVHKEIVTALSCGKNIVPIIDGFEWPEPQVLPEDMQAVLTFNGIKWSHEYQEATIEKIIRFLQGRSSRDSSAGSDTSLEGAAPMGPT

With `CC(C)(C(=O)c1cccnc1)c1cccnc1`, the fold change was 0.962 (inactive) and 0.83 (inactive) and 0.921 (inactive) in assay [1] (setting [6]); 1.43 and 1.26 and 2.87 in assay [1] (setting [7]). The cell count in assay [1] (setting [8]) was 10400 and 8590 and 12100; in assay [1] (setting [9]), 10800 and 10300 and 13100. Besides, the figures for the z-score in assay [2] (setting [10]), in assay [2] (setting [11]) and in assay [4] were 0.55 (inactive), 0.502 and 0.18 (inactive), respectively. The remaining NAD in assay [3] was 100 nM (active).
In the case of `CCN(CC)C(=O)N1CCN(C)CC1`, the fold change in assay [1] (setting [6]) was 0.919 (inactive) and 0.923 (inactive) and 0.836 (inactive); in assay [1] (setting [7]), 1.19 and 0.187 and 0.88. For the same compound, the cell count in assay [1] (setting [8]) is 8740 and 9030 and 11300; in assay [1] (setting [9]), 9520 and 9780 and 13500. Besides, the z-score is 0.833 (inactive) and 0.0717 (inactive) in assay [2] (setting [10]); -0.23 and -0.00609 in assay [2] (setting [11]); 0.74 (inactive) in assay [4]. In addition, the remaining NAD in assay [3] was 10 nM (inactive). Besides, in assay [5], the luciferase signal was 60 AU (inactive).
Take `COC(=O)N/N=C/c1c[n+]([O-])c2ccccc2[n+]1[O-]`: the fold change is 0.833 (inactive) and 0.91 (inactive) in assay [1] (setting [6]); 6.83 and 1.15 in assay [1] (setting [7]). In addition, the cell count in assay [1] (setting [8]) is 10200 and 7650; in assay [1] (setting [9]), 12300 and 8400. Also, the z-score in assay [2] (setting [10]) is 0.937 (inactive) and 0.871 (inactive); in assay [2] (setting [11]) it was 0.153 and -0.0791; in assay [4], 0.34 (inactive). Also, in assay [3], the remaining NAD is 10 nM (inactive). Also, the luciferase signal in assay [5] is 172 AU (inactive).
Take `CC(C(=O)O)c1ccc(C(=O)c2cccs2)cc1` (centres undefined): the fold change in assay [1] (setting [6]) was 0.842 (inactive) and 0.947 (inactive) and 0.9 (inactive); in assay [1] (setting [7]), 1.16 and 0.84 and 2.46. The cell count in assay [1] (setting [8]) was 9210 and 7840 and 11900; in assay [1] (setting [9]) it was 10900 and 8270 and 13200. The z-score in assay [2] (setting [10]) was 0.0275 (inactive) and 0.475 (inactive); in assay [2] (setting [11]), -0.115 and -0.0807. Also, the luciferase signal in assay [5] was 92 AU (inactive).
In the case of `O=C1c2ccccc2C(=O)c2c1ccc(O)c2O`, the fold change is 0.918 (inactive) in assay [1] (setting [6]) and 1.48 in assay [1] (setting [7]). Further, the cell count in assay [1] (setting [8]) is 8090; in assay [1] (setting [9]), 8800. In addition, the z-score was -0.0543 (inactive) in assay [2] (setting [10]) and -0.449 in assay [2] (setting [11]). In assay [5], the luciferase signal is 36 AU (inactive).
`Cc1ccc(C(=O)c2ccc(CC(=O)O)n2C)cc1`: the fold change in assay [1] (setting [6]) was 0.916 (inactive) and 0.846 (inactive) and 0.923 (inactive); in assay [1] (setting [7]), 1.2 and 2.52 and 1.03. Besides, the cell count was 9430 and 10400 and 9670 in assay [1] (setting [8]); 10300 and 12300 and 10500 in assay [1] (setting [9]). Further, the z-score in assay [2] (setting [10]) is 0.498 (inactive) and 0.311 (inactive); in assay [2] (setting [11]), 0.161 and -0.684; in assay [4], 1.02 (inactive). Further, the remaining NAD in assay [3] was 10 nM (inactive). For the same compound, the luciferase signal in assay [5] was 84 AU (inactive).
For `COc1cc2c(cc1OC)C(=O)C(CC1CCN(Cc3ccccc3)CC1)C2` (centres undefined), the fold change in assay [1] (setting [6]) is 0.863 (inactive) and 0.884 (inactive); in assay [1] (setting [7]) it was 1.25 and 2.01. The cell count in assay [1] (setting [8]) was 8000 and 11200; in assay [1] (setting [9]) it was 9270 and 12700. The z-score was 1.84 (inactive) in assay [2] (setting [10]), 0.641 in assay [2] (setting [11]) and -0.225 (inactive) in assay [4]. Moreover, the remaining NAD in assay [3] is 10 nM (inactive). In addition, the luciferase signal in assay [5] was 32 AU (inactive).
Regarding `Oc1c(Cl)cc(Cl)c(Cl)c1Cc1c(O)c(Cl)cc(Cl)c1Cl`, the fold change in assay [1] (setting [6]) is 1.05 (inactive) and 0.85 (inactive); in assay [1] (setting [7]) it was 2.17 and 2.72. The cell count was 2100 and 2440 in assay [1] (setting [8]); 2010 and 2860 in assay [1] (setting [9]). The results for the z-score in assay [2] (setting [10]), in assay [2] (setting [11]) and in assay [4] were -0.483 (inactive), 0.0864 and -1.5 (inactive), respectively. Moreover, the remaining NAD in assay [3] is 10 nM (inactive). The luciferase signal in assay [5] is 28 AU (inactive).
Turning to `COC(=O)CCc1ccc(OCC(O)CNC(C)C)cc1` (centres undefined), the fold change in assay [1] (setting [6]) is 0.896 (inactive) and 0.841 (inactive) and 0.908 (inactive); in assay [1] (setting [7]), 0.838 and 0.901 and 1.51. Also, the cell count is 9510 and 7720 and 9690 in assay [1] (setting [8]); 10600 and 9170 and 10700 in assay [1] (setting [9]). Moreover, the z-score in assay [2] (setting [10]) is -0.164 (inactive) and -0.834 (inactive) and -0.539 (inactive); in assay [2] (setting [11]) it was -0.149 and -1.1 and -1.41; in assay [4] it was 0.52 (inactive) and 0.07 (inactive).
